Experimental data: a collection of fitness landscapes (doi:10.1016/j.celrep.2020.107928)
Whole data set: some 81,000 sequences, median “one-hybrid fitness for binding NBS DNA” near -0.1, cut for the highest 2% near 0.36. Many of the other results were omitted from the sample, so the highest values are more common in it than they were.

B1: Caulobacter ParB omega fusion; a variant is named by its letters at X, in order, B8GW30 (parent)
chain: MESVVVGEPGMSEGRRGLGRGLSALLGEVDAAPAQAPGEQLGGSREAPIEILQRNPDQPRRTFREEDLEDLSNSIREKGVLQPILVRPSPDTAGEYQIVAGERAWRAAQRAGLKTVPIMVRELDDLAVLEIGIIENVQRADLNVLEEALSYKVLMEKFERTQENIAQTIGKSXSHVANXMRLLXLPDEVQSYLVSGELTAXHARAIAAAADPVALAKQIIEGGLSVRETEALARKAPNLSAGKSKGGRPPRVKDTDTQALESDLSSVLGLDVSIDHRGSTGTLTITYATLEQLDDLCNRLTRGI

Variants of: B1
Test: one-hybrid fitness for binding NBS DNA (the Noc-binding site; scaled: cognate 1, non-cognate 0); higher = stronger binding
Details: with NBS DNA site
Outline: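 The reporter was HIS3, with the binding site 19 bp from the promoter, in E. coli USO used for bacterial one-hybrid selection of Caulobacter ParB libraries with four specificity codons randomised. Growth was on M9 lacking histidine, with 0.1 mM IPTG and 5 mM 3-AT, for 48 hours at 37°C. Illumina sequencing covered plasmids before and after selection; three replicate libraries were pooled and variants with under 10 reads dropped. A fitness score is the log change in variant-to-wild-type read ratio, rescaled to the cognate and non-cognate references.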

Variant | one-hybrid fitness for binding NBS DNA
PSRF | ≤ 0.2
GSQF | ≤ 0.2
RLMM | ≤ 0.2
HSIS | ≤ 0.2
RMQG | ≤ 0.2
RMWR | 0.289
RMSP | ≤ 0.2
RMRR | 0.736
RMSR | 0.468
RMQF | ≤ 0.2
RMRP | ≤ 0.2
RMSN | ≤ 0.2
RMPR | ≤ 0.2
RMIR | 0.253
RMQR | 0.411
RMYR | 0.424
RYMW | ≤ 0.2
MSPG | ≤ 0.2
AAPF | ≤ 0.2
KVSV | ≤ 0.2
SDKS | ≤ 0.2
WSYG | ≤ 0.2
SPGT | ≤ 0.2
PNYD | ≤ 0.2

Variant | one-hybrid fitness for binding NBS DNA
KQNC | ≤ 0.2
VKNL | ≤ 0.2
FTGV | ≤ 0.2
QSPF | ≤ 0.2
TTVG | ≤ 0.2
GWPD | ≤ 0.2
RMHR | 0.503
RMLS | 0.309
RMLN | ≤ 0.2
RMAR | 0.46
RMHF | ≤ 0.2
RMGR | 0.479
RMHM | ≤ 0.2
RMLR | 0.431
RMFR | 0.348
RMAD | ≤ 0.2
RMGN | ≤ 0.2
RMGH | ≤ 0.2
LIKT | ≤ 0.2
VQSV | ≤ 0.2
DCSG | ≤ 0.2
TPHH | ≤ 0.2
LLVG | ≤ 0.2
TAIG | ≤ 0.2

Variant | one-hybrid fitness for binding NBS DNA
HVIC | ≤ 0.2
VVRW | ≤ 0.2
RMCR | 0.433
RMNN | ≤ 0.2
RMCN | ≤ 0.2
RMNR | 0.545
RMDR | ≤ 0.2
RMCH | ≤ 0.2
NAAS | ≤ 0.2
FAAL | ≤ 0.2
FARL | ≤ 0.2
FAFL | 0.451
FAFR | 0.364
FAAR | ≤ 0.2
FAYR | ≤ 0.2
MKNR | ≤ 0.2
NTMM | ≤ 0.2
VTYY | ≤ 0.2
HWST | ≤ 0.2
WHPR | ≤ 0.2
RKLR | 0.525
RPLR | ≤ 0.2
RKLH | 0.227
RCLR | 0.416

Variant | one-hybrid fitness for binding NBS DNA
RKLN | ≤ 0.2
RSLR | 0.339
VCVG | ≤ 0.2
QFIL | ≤ 0.2
QQRQ | 0.421
QQAQ | ≤ 0.2
QQKQ | 0.493
QQYQ | ≤ 0.2
QQLQ | ≤ 0.2
QQSQ | ≤ 0.2
QQVF | ≤ 0.2
QQVQ | 0.395
FDNG | ≤ 0.2
NNAW | ≤ 0.2
YMTS | ≤ 0.2
GPQR | ≤ 0.2
YAEG | ≤ 0.2
QGWN | ≤ 0.2
VMDS | ≤ 0.2
LDDR | ≤ 0.2
SESE | ≤ 0.2
DLGS | ≤ 0.2
RERT | ≤ 0.2
RAYT | 0.353

Variant | one-hybrid fitness for binding NBS DNA
RIYT | 0.34
RART | 0.621
RFDT | ≤ 0.2
RIRT | 0.615
RFRT | 0.456
RAWT | 0.236
RPRT | ≤ 0.2
RIPT | ≤ 0.2
RFYT | ≤ 0.2
RCRT | 0.706
PNYV | ≤ 0.2
RQPS | ≤ 0.2
SQNC | ≤ 0.2
HISC | ≤ 0.2
LSFT | ≤ 0.2
TGSY | ≤ 0.2
KYSS | ≤ 0.2
CQDS | ≤ 0.2
RSIT | ≤ 0.2
RCYT | 0.517
RSYT | 0.322
RSRT | 0.602
RPYT | ≤ 0.2
RCDT | 0.266

Variant | one-hybrid fitness for binding NBS DNA
CPVW | ≤ 0.2
KHGP | ≤ 0.2
QYFN | ≤ 0.2
QYAR | 0.517
QYAN | ≤ 0.2
QYFR | 0.366
QYAH | ≤ 0.2
QYFS | ≤ 0.2
INHG | ≤ 0.2
YKQS | ≤ 0.2
TADE | ≤ 0.2
RRLD | ≤ 0.2
RRLP | ≤ 0.2
RPLS | ≤ 0.2
RCLH | ≤ 0.2
RRLH | 0.365
RRLN | 0.23
RRLS | 0.606
RCLS | 0.396
RSLS | 0.303
GLNS | ≤ 0.2
KRSF | ≤ 0.2
ASNS | ≤ 0.2
DKMS | ≤ 0.2

Variant | one-hybrid fitness for binding NBS DNA
HKVM | ≤ 0.2
VYHT | ≤ 0.2
KGST | ≤ 0.2
WSCT | ≤ 0.2
QKAR | 0.606
QKAH | ≤ 0.2
QKFH | ≤ 0.2
QKFP | ≤ 0.2
QKAK | ≤ 0.2
QKFR | 0.435
GQKR | 0.201
SYQK | ≤ 0.2
QHDR | 0.336
QDDR | ≤ 0.2
QCDR | 0.402
QIDR | 0.234
QSNP | ≤ 0.2
QINN | ≤ 0.2
QHNR | 0.618
QPDR | ≤ 0.2
QHNP | ≤ 0.2
QSNR | 0.62
QSDR | 0.317
QINR | 0.479

Variant | one-hybrid fitness for binding NBS DNA
PRGP | ≤ 0.2
QPNR | 0.236
QANR | 0.583
QLNR | 0.551
QLDR | 0.295
QADR | 0.314
QCNR | 0.751
QLND | ≤ 0.2
QANN | ≤ 0.2
QFNR | 0.268
NTLI | ≤ 0.2
VIMF | ≤ 0.2
LAGN | ≤ 0.2
EMRR | 0.21
ADQR | ≤ 0.2
FNIT | ≤ 0.2
RPMM | ≤ 0.2
GCIC | ≤ 0.2
QTRR | 1.15
QTNG | 0.286
QTNR | 0.936
QTDP | ≤ 0.2
QTNK | 0.304
DTRR | 0.303

Variant | one-hybrid fitness for binding NBS DNA
QTYR | 0.691
NTRR | 0.235
QTDR | 0.483
PSTM | ≤ 0.2
IDSK | ≤ 0.2
HNGW | ≤ 0.2
VPAW | ≤ 0.2
YCQT | ≤ 0.2
TPGL | ≤ 0.2
LPPV | ≤ 0.2
HSKL | ≤ 0.2
IRKD | ≤ 0.2
IRKS | 0.37
IRVT | ≤ 0.2
ISNT | ≤ 0.2
CRVT | ≤ 0.2
ISKT | ≤ 0.2
IRDT | ≤ 0.2
IRKT | 0.471
CRKT | 0.365
CCKT | ≤ 0.2
IRNT | 0.451
ICKS | ≤ 0.2
NWRM | ≤ 0.2

Variant | one-hybrid fitness for binding NBS DNA
VPHA | ≤ 0.2
QWQG | ≤ 0.2
FVWR | ≤ 0.2
DGRN | ≤ 0.2
NANS | ≤ 0.2
VHVA | ≤ 0.2
KSLV | ≤ 0.2
HSRL | ≤ 0.2
ICNR | ≤ 0.2
IRNR | 0.422
ISKR | 0.243
IRRT | 0.423
IRYR | 0.226
IRDR | ≤ 0.2
IRYT | ≤ 0.2
IRKR | 0.67
IRRR | 0.601
ICKR | 0.273
ICRR | 0.291
ICRT | ≤ 0.2
HAYM | ≤ 0.2
CMSN | ≤ 0.2
ARHS | ≤ 0.2
TQNT | ≤ 0.2

Variant | one-hybrid fitness for binding NBS DNA
TSWF | ≤ 0.2
VQPL | ≤ 0.2
RWGG | ≤ 0.2
MFWL | ≤ 0.2
RIRE | ≤ 0.2
TLNG | ≤ 0.2
DAAP | ≤ 0.2
GRNT | ≤ 0.2
VFAC | ≤ 0.2
QCRA | 0.658
QHYA | 0.291
QADA | ≤ 0.2
QARA | 0.519
QMRA | 0.569
QHDA | ≤ 0.2
QAYA | 0.249
QHRA | 0.533
QCYA | 0.328
QMYA | 0.267
QPRA | ≤ 0.2
QMDA | ≤ 0.2
QTEQ | ≤ 0.2
PTMF | ≤ 0.2
HNHR | ≤ 0.2

Variant | one-hybrid fitness for binding NBS DNA
PCGG | ≤ 0.2
TWLL | ≤ 0.2
LKVE | ≤ 0.2
PCRQ | ≤ 0.2
SSRV | ≤ 0.2
HLTD | ≤ 0.2
QIYA | ≤ 0.2
QKYA | 0.249
QSDA | ≤ 0.2
QLRA | 0.479
QIAA | ≤ 0.2
QSRA | 0.516
QLDA | ≤ 0.2
QKFA | ≤ 0.2
QLYA | ≤ 0.2
QIRA | 0.386
QKRA | 0.539
QSYA | 0.208
MCAS | ≤ 0.2
PTRY | ≤ 0.2
CVKD | ≤ 0.2
PVDC | ≤ 0.2
YENN | ≤ 0.2
QHSL | ≤ 0.2

Variant | one-hybrid fitness for binding NBS DNA
RRRM | 0.651
RRVM | 0.206
RCKM | 0.238
RRYG | 0.331
RRVS | 0.605
RRKM | 0.647
RRDG | ≤ 0.2
RRYM | 0.296
RCRM | 0.231
RCVS | 0.335
RRRG | 0.497
RRVD | ≤ 0.2
HRIT | ≤ 0.2
SNQT | ≤ 0.2
TVTC | ≤ 0.2
GVCG | ≤ 0.2
MMPN | ≤ 0.2
MEVE | ≤ 0.2
